MPTP inh: mitochondrial permeability transition pore inhibitors, primary screen, biochemical, isolated mouse mitochondria, absorbance | Ca2+ swelling absorbance, 30 min | inhibition, % at 10 µM | 360,000 tested, 1.4% active;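 active means inhibition of 50% or more, scaled per plate between neutral and stimulator controls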
FAS-TE inh: FAS thioesterase domain inhibitors, primary screen, biochemical, fluorescence intensity, uHTS. recombinant FAS-TE, OMFH fluorogenic substrate, fluorescence endpoint. inhibition, % at 15 µM. AID 602261, 2012. 360,000 tested, 0.67% active. Fatty acid synthase (Homo sapiens), P49327;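 active means compounds whose normalised, plate-corrected inhibition of enzyme fluorescence in the single-dose primary screen is 50% or more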
Target sequence (P49327 whole entry, looked up, the tested form may be a part): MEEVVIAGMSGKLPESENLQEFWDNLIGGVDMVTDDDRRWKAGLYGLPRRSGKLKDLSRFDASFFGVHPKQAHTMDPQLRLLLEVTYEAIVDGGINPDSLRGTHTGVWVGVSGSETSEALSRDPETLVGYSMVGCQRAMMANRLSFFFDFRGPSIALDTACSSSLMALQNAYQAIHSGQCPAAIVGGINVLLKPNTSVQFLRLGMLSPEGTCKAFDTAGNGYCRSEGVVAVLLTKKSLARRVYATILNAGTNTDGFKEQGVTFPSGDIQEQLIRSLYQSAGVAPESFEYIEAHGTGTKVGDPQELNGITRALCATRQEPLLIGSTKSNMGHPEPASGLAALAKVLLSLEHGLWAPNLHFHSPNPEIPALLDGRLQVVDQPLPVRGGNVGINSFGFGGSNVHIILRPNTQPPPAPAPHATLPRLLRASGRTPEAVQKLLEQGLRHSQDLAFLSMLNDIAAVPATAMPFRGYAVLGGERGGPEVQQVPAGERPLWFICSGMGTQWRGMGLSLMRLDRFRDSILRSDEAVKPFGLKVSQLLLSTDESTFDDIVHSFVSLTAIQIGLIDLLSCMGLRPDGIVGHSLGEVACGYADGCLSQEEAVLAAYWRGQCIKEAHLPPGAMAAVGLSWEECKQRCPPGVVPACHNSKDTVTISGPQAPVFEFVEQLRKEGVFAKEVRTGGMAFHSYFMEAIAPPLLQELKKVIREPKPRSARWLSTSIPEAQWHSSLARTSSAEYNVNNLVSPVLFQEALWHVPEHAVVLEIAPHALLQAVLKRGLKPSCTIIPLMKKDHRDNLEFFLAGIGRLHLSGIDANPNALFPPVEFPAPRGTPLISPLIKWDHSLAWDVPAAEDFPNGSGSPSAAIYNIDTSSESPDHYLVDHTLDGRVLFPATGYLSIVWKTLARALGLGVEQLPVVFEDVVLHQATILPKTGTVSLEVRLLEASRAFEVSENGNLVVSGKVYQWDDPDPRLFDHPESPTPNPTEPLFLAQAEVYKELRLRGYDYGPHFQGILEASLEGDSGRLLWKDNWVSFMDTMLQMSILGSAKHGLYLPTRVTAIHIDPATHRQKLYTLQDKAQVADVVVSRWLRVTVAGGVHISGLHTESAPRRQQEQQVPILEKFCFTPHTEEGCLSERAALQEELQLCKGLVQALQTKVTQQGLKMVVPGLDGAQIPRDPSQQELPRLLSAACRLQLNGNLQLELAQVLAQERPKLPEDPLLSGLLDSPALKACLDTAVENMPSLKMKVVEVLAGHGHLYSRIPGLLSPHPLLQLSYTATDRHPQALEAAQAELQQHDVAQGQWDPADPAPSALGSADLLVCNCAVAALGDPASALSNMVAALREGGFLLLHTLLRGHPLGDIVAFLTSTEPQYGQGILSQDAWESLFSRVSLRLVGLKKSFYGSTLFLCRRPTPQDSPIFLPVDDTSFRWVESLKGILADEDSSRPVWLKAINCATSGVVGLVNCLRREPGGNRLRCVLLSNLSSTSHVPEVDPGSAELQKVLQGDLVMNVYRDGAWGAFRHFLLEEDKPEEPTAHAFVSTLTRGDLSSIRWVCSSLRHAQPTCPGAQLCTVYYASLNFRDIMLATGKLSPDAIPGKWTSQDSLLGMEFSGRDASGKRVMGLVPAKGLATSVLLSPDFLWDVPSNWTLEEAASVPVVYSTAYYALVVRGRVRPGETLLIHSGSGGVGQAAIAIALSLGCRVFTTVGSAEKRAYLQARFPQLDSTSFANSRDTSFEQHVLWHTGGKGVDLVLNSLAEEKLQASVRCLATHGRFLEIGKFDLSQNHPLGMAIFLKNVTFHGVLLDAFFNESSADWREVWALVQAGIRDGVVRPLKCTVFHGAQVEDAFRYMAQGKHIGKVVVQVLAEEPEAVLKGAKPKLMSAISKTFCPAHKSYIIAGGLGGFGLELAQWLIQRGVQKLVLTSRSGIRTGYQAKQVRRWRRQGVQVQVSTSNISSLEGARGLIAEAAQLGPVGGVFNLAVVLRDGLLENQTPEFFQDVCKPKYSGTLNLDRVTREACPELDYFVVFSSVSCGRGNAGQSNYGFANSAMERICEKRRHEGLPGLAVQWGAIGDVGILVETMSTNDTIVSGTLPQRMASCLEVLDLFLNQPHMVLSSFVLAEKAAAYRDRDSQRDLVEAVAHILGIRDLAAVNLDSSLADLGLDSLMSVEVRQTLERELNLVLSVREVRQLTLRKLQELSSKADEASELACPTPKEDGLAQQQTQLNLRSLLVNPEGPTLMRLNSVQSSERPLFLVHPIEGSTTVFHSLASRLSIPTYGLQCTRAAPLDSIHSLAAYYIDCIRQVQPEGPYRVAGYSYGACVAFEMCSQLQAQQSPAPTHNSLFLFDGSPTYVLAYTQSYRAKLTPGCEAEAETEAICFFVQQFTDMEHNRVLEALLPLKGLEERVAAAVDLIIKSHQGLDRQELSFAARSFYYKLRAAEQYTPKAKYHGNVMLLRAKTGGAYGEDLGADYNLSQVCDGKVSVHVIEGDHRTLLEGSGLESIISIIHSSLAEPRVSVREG
rCAG RNA binder: binders of r(CAG) RNA repeats, primary screen, biochemical, fluorescence | inhibition, % at 3 µM | 370,000 tested, 1.3% active | AID 651821, 2012 | r(CAG) RNA repeat, TO-PRO-1 dye displacement fluorescence;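 active means inhibition above the plate cutoff, the mean of all test compounds on that plate plus 3 SD, cut at about 35% in these data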;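 further: higher means more dye released from RNA so lower well fluorescence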
Myeloid diff MLP: induction of myeloid progenitor differentiation, primary screen, cell-based, flow cytometry, MLPCN library; ER-HoxA9 myeloid progenitors, lysozyme-GFP differentiation; calls only at 10 µM; 360,000 tested, 1% active; AID 624256, 2012;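 active means normalized GFP-positive differentiation at or above the plate's own cutoff, the solvent-only control mean plus 3 SD; inconclusive means no clear call, values can overlap the other calls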;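 further: cells exposed to compound for four days before flow analysis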
GRIN3A LBD mod: binders of NR3A ligand-binding domain, primary screen, biophysical, differential scanning fluorimetry, uHTS. Tm shift relative to glycine control, % at 25 µM. Glutamate receptor ionotropic, NMDA 3A (GRIN3A) ligand-binding domain. 340,000 tested, 2.5% active. AID 1259313, 2017. NR3A LBD differential scanning fluorimetry, Tm shift; 0% = protein alone, 100% = glycine-bound protein;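 active means melting temperature shift of at least 10% of the positive control shift, at one fixed dose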
FAS-TE conf: FAS thioesterase domain inhibitors, confirmation, biochemical, fluorescence intensity, single concentration; shares compounds with FAS-TE inh; recombinant FAS-TE, OMFH fluorogenic substrate; inhibition, % at 15 µM; 2,300 tested, 45% active;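 active means compounds inhibiting the enzyme by at least 50% at 15 µM in any one of the replicates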
Large screens that a line does not name were inactive (follow-up assays come after a bar, where shown). An excerpt weighted towards active compounds, which were near 5.7% of everything screened.

Cc1ccc(-c2cc(C(=O)N/N=C/c3ccccc3)n[nH]2)o1	none
COc1ccc2[nH]c3c(c2c1)CCN1C(=O)C(CC(=O)NCc2ccco2)C[C@H](C(=O)N2CCOCC2)[C@@]31CCC1CCCC1 (stereo partly drawn)	FAS-TE inh 64.6 | FAS-TE conf 76.3
Cc1cc(-c2ccc(/C=N/n3cnnc3)o2)c(C)c([N+](=O)[O-])c1	FAS-TE inh 59.6 | FAS-TE conf 39.3
CCC(=O)OCCNc1cc(Sc2nc3ccccc3s2)c2nonc2c1[N+](=O)[O-]	FAS-TE inh 82.6, Myeloid diff MLP inconclusive | FAS-TE conf inactive
O=C1O[C@@H](c2ccccc2)C[C@@H](O)C(=O)CCc2ccccc21	none (no result: GRIN3A LBD mod)
COc1ccc(C(=O)Nc2cccc(NC(=O)c3cccs3)c2)cc1OC	none
O=C1OCCN1C(=O)[C@H]1[C@H](c2ccc([N+](=O)[O-])cc2)C(c2ccc(F)cc2)=NN1c1ccc(Br)cc1	FAS-TE inh 95, GRIN3A LBD mod 13 | FAS-TE conf inactive
COc1ccccc1Cc1c(-c2cccc(Cl)c2)nc2c3ccccc3ccn12	none (no result: MPTP inh, FAS-TE inh, Myeloid diff MLP, GRIN3A LBD mod)
O=C(CSc1nnc(SCc2ccccc2)s1)N/N=C/c1ccc(C(=O)O)cc1	none
CCO[C@H]1OC(C(=O)NCc2ccccc2)=C[C@@H](C2CCCCC2)[C@@H]1CCCO	FAS-TE inh 57 | FAS-TE conf 63
CCCNC(=O)c1ccccc1NC(=O)c1ccccc1N(C)S(C)(=O)=O	none
Cc1ccc(NC(=O)C2=C(c3ccccc3)S(=O)(=O)CCS2(=O)=O)cc1	FAS-TE inh 75.4, Myeloid diff MLP inconclusive, GRIN3A LBD mod 14.3 | FAS-TE conf 83.0
COC(=O)[C@@]1(Cc2ccc(OC)cc2)[C@H]2c3cc(C(=O)N4CCCC4)n(CCc4ccc(OC)c(Br)c4)c3C[C@H]2CN1C(=O)c1ccccc1	FAS-TE inh 73.3 (no result: GRIN3A LBD mod) | FAS-TE conf inactive
Cc1ccc2nc(Nc3ccccc3)c(C=O)c(=O)n2c1	none
CCN(CC(=O)NCc1ccc(Cl)cc1)C(=O)/C=C/c1ccc(Cl)c([N+](=O)[O-])c1	FAS-TE inh 65 | FAS-TE conf inactive
CONC(=O)C1CCN(C(=O)OCc2ccccc2)CC1	none
CC(C)CSc1ncc(-c2cccc(C(F)(F)F)c2)cn1	FAS-TE inh 51.3 | FAS-TE conf 49.3
COc1ccc(CCn2c(=N)c(S(=O)(=O)c3ccc(C)cc3)cc3c(=O)n4ccccc4nc32)cc1	FAS-TE inh 59 | FAS-TE conf inactive
COc1ccc(S(=O)(=O)N2CCOCC2)cc1NC(=O)c1ccc(S(=O)(=O)N(C)c2ccccc2OC)cc1	FAS-TE inh 61 | FAS-TE conf inactive
COc1ccc(-c2ccccc2C2Cc3nnccc3CN2)cc1 (stereo not drawn)	none (no result: MPTP inh, FAS-TE inh, Myeloid diff MLP, GRIN3A LBD mod)
COc1ccc(N=C2C(=Nc3ccc(OC)cc3)N(c3ccc(N(C)C)cc3)C(=S)N2c2ccc(OC)cc2)cc1	FAS-TE inh 80 (no result: Myeloid diff MLP) | FAS-TE conf inactive
Cc1cccc(NC(=O)NNC(=O)c2ccc(C)c([N+](=O)[O-])c2)c1	Myeloid diff MLP inconclusive
CC1(C)CC(=O)C=C(c2ccc(-c3cnn(Cc4ccccc4)c3)cc2)C1=O	FAS-TE inh 59.8 (no result: GRIN3A LBD mod) | FAS-TE conf 70.7
Cc1nnc(SC(C)C(=O)NCC2CCCO2)n1-c1ccccc1 (stereo not drawn)	none
Cc1ccc(NC(=O)c2cc([N+](=O)[O-])ccc2N2CCCC2)cc1	FAS-TE inh 66 | FAS-TE conf 42
CC(C)OC(=O)CSc1nc(-c2ccc(F)cc2)nc2ccc(F)cc12	none
Cc1cccc(NC(=O)C2CCN(c3nnc(-n4cccc4)s3)CC2)c1C	none (no result: MPTP inh, FAS-TE inh, Myeloid diff MLP, GRIN3A LBD mod)
O=C(CSc1ncnc2c1cnn2-c1ccccc1)NC1CCS(=O)(=O)C1 (stereo not drawn)	FAS-TE inh 64.0 | FAS-TE conf 72.2
Cc1ccc(-c2n[nH]c3c2C(c2cccc(O)c2)N(c2ccc(C(=O)O)cc2)C3=O)cc1 (stereo not drawn)	none
COc1ccccc1N1CCN(CCCOc2ccc(F)cc2)CC1	none
Cc1ccc(NC(=O)OC2CC3CC2[C@H]2CCCCN2[C@H]3C)cc1 (stereo partly drawn)	none (no result: MPTP inh, FAS-TE inh, Myeloid diff MLP, GRIN3A LBD mod)
CC1Cc2ccccc2N1C(=O)CSc1nc2cc3c(cc2cc1C#N)OCO3 (stereo not drawn)	FAS-TE inh 73.8 | FAS-TE conf inactive
CCN(c1ccccc1)S(=O)(=O)c1ccc(NC(=O)c2nc(S(C)(=O)=O)ncc2Cl)cc1	FAS-TE inh 58, Myeloid diff MLP inconclusive (no result: rCAG RNA binder) | FAS-TE conf 61
Cc1cc(NC(=O)CSc2ccc(-c3nc4cc(C)c(C)cc4[nH]3)cn2)no1	none (no result: rCAG RNA binder)
O=[N+]([O-])c1cc(-c2nnc(C34CC5CC(CC(C5)C3)C4)o2)cc([N+](=O)[O-])c1	FAS-TE inh 53 | FAS-TE conf inactive
C/C(=N\Nc1ccccn1)c1ccc(S(=O)(=O)NCc2ccco2)cc1	FAS-TE inh 54 | FAS-TE conf 40
Cc1cc(OCc2nc(N)nc(N)c2-c2ccc(Cl)c(Cl)c2)ccc1[N+](=O)[O-]	FAS-TE inh 51 (no result: Myeloid diff MLP) | FAS-TE conf inactive
O=C(NCc1ccccc1)C1Nc2ccc(OC(F)(F)F)cc2C2C=CCC12 (stereo not drawn)	none
O=C(O)c1ccc(Cl)c(NC(=S)NC(=O)c2cccc(COc3ccccc3)c2)c1	FAS-TE inh 61 | FAS-TE conf 72
CC(C)(C)c1ccc(COC(=O)CN2C(=O)NC3(CCCC3)C2=O)cc1	FAS-TE inh 68 | FAS-TE conf 76
COC(=O)C1CN(Cc2ccc(C)cc2)CCS(=O)(=O)N1Cc1cn(Cc2ccc(F)cc2)nn1 (stereo not drawn)	none (no result: MPTP inh, FAS-TE inh, Myeloid diff MLP, GRIN3A LBD mod)
CCOC1=C2[C@@H](CN(S(=O)(=O)c3ccc(C)cc3)[C@H]2c2cccc3ccccc23)[C@H]2C(=O)N(c3ccccc3)C(=O)[C@H]2C1	FAS-TE inh 77.1 (no result: GRIN3A LBD mod) | FAS-TE conf inactive
COC(=O)[C@]12C[C@H](CC(=O)NCc3cccc(C(F)(F)F)c3)C(=O)N(CCC3=CCCCC3)C1=C[C@H](COCc1ccccc1)O[C@@H]2C	none (no result: MPTP inh, FAS-TE inh, Myeloid diff MLP, GRIN3A LBD mod)
CC(=O)N1c2c(cc(Br)cc2S(=O)(=O)NCc2ccccc2)CC1C (stereo not drawn)	none
Cc1ccc(CNC(=O)Cn2nnc3ccccc3c2=O)cc1	none
COc1ccccc1CNC(=O)N(CCc1c(C)[nH]c2ccccc12)Cc1cccs1	none (no result: MPTP inh, FAS-TE inh, Myeloid diff MLP, GRIN3A LBD mod)
O=C(/C=C/c1cc([N+](=O)[O-])ccc1OC(F)F)NCc1ccc(F)cc1	FAS-TE inh 72, Myeloid diff MLP inconclusive | FAS-TE conf 86
CN(C)S(=O)(=O)c1ccc(C(=O)Nc2cc(S(=O)(=O)Nc3ccccc3Cl)ccc2N2CCCCC2)cc1	FAS-TE inh 73 | FAS-TE conf inactive
FC(F)(F)c1ccccc1NC(=S)Nn1cnnc1	none
O=C(CSc1ccc([N+](=O)[O-])cn1)Nc1cc(C(F)(F)F)ccc1N1CCOCC1	FAS-TE inh 56 | FAS-TE conf inactive

Assay outcomes deposited in PubChem BioAssay by several laboratories.
